Only some compounds are listed: those with a hit (about 1.6% of all), similar ones and a draw of the others.
BJeLR viability – BJeLR cell viability loss; AID 1554; BJeLR (HRASV12) viability, CellTiter-Glo ATP luminescence, 48 h; 300,000 tested, 0.17% active; inhibition, % (test concentration not listed); in the data active = inhibition above about 50%
RN4220 kill – kills Staphylococcus aureus RN4220; S. aureus RN4220 growth, OD600, 16 h; 330,000 tested, 0.33% active; inhibition, % (test concentration not listed); in the data active = inhibition above about 85%;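 also: plate controls were untreated cells for no effect and reference antibiotic for full effect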
Sa ugtP lethal – growth inhibition of S. aureus ugtP deletion strain; S. aureus RN4220 ugtP deletion, OD600 growth, 16 h; growth inhibition, % (concentration not given with the values); 330,000 tested, 0.54% active; AID 1259309; in the data active = growth inhibition above about 68%;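 also: plate controls were untreated wells for no effect and antibiotic for full effect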
RecA intein inh – blocks M. tuberculosis RecA intein splicing. cell-free RecA intein splicing, fluorescence. P9WHJ3. 290,000 tested, 0.75% active. inhibition, % (concentration not given with the values). AID 2221; in the data active = inhibition above about 30%;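 also: 0% = vehicle wells and 100% = reference inhibitor control wells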
Target sequence (P9WHJ3 whole entry, looked up): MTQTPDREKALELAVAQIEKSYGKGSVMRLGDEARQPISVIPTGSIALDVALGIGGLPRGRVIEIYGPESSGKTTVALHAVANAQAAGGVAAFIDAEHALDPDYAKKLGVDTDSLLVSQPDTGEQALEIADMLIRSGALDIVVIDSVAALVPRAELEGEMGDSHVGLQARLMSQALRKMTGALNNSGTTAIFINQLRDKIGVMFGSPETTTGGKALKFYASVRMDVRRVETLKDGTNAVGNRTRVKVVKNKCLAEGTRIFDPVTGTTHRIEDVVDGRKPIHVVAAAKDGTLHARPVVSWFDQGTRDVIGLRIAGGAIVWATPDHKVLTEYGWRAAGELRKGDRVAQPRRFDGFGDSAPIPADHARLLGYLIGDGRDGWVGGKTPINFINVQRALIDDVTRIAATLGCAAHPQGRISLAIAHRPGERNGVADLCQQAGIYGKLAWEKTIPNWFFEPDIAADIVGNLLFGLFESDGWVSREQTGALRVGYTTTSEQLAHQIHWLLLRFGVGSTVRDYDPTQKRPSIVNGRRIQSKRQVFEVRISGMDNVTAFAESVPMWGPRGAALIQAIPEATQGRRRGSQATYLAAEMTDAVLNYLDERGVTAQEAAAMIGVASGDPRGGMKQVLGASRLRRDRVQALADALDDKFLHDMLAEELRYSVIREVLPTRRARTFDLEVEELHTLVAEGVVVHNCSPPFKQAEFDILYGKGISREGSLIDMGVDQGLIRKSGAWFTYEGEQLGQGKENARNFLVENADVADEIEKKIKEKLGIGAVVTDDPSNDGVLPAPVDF
Mtb hypoxia inh – reduces hypoxia-regulated biosensor signal in M. tuberculosis; fluorescence inhibition, % (test concentration not listed); 300,000 tested, 0.1% active; M. tuberculosis hypoxia-regulated fluorescent reporter, fluorescence; in the data active = fluorescence inhibition mostly above about 23%, no sharp cut-off; inactive = mostly below about 17%
CCHFV vOTU inh – CCHFV vOTU protease inhibition | Pep-AMC fluorescence | inhibition, % at 11.5 µM | 370,000 tested, 0.55% active; in the data active = inhibition above about 30%; also: 0% = vehicle wells with enzyme and 100% = no enzyme wells
GFP chromo cs – counter-screen GFP chromophore formation inhibition; shares compounds with RecA intein inh; cell-free GFP chromophore formation, fluorescence; EC50, µM; 2,100 tested, 83% active; AID 434968; call rule not given here
* marks the source's active call; other numbers are inactive results; u = inconclusive; x = no result given.

SMILES | BJeLR viability | RN4220 kill | Sa ugtP lethal | RecA intein inh | Mtb hypoxia inh | CCHFV vOTU inh | GFP chromo cs
Cc1cc(C)c(C#N)c(N2CCN(CCOc3ccc(Cl)cc3)CC2)n1 | 4 | -16 | -5 | 10 | -5 | -8 | x
CCOc1cc(C(c2c(C)[nH][nH]c2=O)c2c(C)[nH][nH]c2=O)ccc1O | -7 | 5 | 17 | 96* | -1 | 1 | 1.1*
O=C1C=C(Nc2ccc(O)cc2)C(=O)c2ccccc21 | 24 | 35 | 3 | 73* | -8 | 12 | 3.6*
CC(=O)c1ccc(OC(=O)c2cccs2)cc1 | 1 | 15 | 25 | 35* | 0 | -6 | >38
COc1ccc(C2NC(c3ccc(OC)cc3OC)C(C)C(=O)C2C)c(OC)c1 (configuration not stated) | 2 | 6 | -4 | 51* | 10 | -7 | >38
CCCc1[nH][nH]c(=O)c1C(c1ccc(Cl)cc1)C(C#N)C#N (configuration not stated) | 10 | 1 | -10 | 70* | 2 | 5 | 18*
Cc1cc(C)c(C(CC(=O)c2cccs2)C(C#N)C#N)c(C)c1 (configuration not stated) | -16 | 2 | -13 | 83* | 4 | 13 | 8.6*
O=C1CC2c3c(cccc3CN1Cc1ccccc1Br)CC(O)C2O (configuration not stated) | x | 9 | -4 | x | 6 | x | x
Cc1[nH]n(-c2ccccc2)c(=O)c1C(C[N+](=O)[O-])c1ccc(Br)cc1 (configuration not stated) | 1 | 5 | 12 | 77* | x | 15 | 17*
CC(=O)Nc1ccc(N/C=C/C(=O)c2ccco2)cc1 | -9 | -17 | -3 | -2 | 3 | 0 | x
O=C(NC1CCCC1)C(c1ccc(F)cc1)N(Cc1ccccc1Cl)C(=O)CCl (configuration not stated) | 10 | 17 | 6 | 50* | -3 | 7 | >38
O=C(NCc1ccc(F)cc1)Nc1nnc([C@H]2C[C@H](O)[C@@H](CO)O2)s1 | x | x | x | x | x | 7 | x
CC1CN(C(C)CO)C(=O)c2cccc(NC(=O)Nc3ccc4c(c3)OCO4)c2OC1CN(C)Cc1ccc(-c2ccccc2)cc1 (configuration not stated) | x | -5 | -17 | x | 9 | x | x
CC(NC(=O)c1nc[nH]c1C(=O)N1CCN(c2ccccc2)CC1)C(=O)OC(C)(C)C (configuration not stated) | x | -2 | -6 | x | -3 | x | x
CCCC1C(C#N)=C(N)Oc2n[nH]c(C(C)(C)C)c21 (configuration not stated) | -6 | 3 | 1 | 74* | x | 6 | 1.7*
O=C(CCl)NN=C(c1ccccc1)c1ccccc1 | -10 | 3 | 4 | 59* | 18 | -10 | 26*
CCCCCCCN(C(=O)CCl)c1ccccc1C | -3 | 10 | 31 | 56* | 18 | -6 | 18*
CCOC(=O)c1cc2cc3ccccc3cc2[nH]1 | x | 0 | -4 | 44* | -2 | -8 | >38
Cc1[nH]nc2c1C(CCc1ccccc1)C(C#N)=C(N)O2 (configuration not stated) | -5 | 0 | 5 | 70* | 2 | -7 | 29*
Cc1onc(-c2ccccc2)c1C(N)=O | -1 | 1 | 4 | -4 | 7 | -12 | x
CC(C)(C)c1cnnn1-c1ccc(C(=O)CCl)cc1 | 1 | 96* | 98* | 75* | 24 | 20 | 5.9*
CCC(CO)Oc1cc(NCc2ccc(Cl)c(Cl)c2)c2ncn(C(C)C)c2c1 (configuration not stated) | x | -1 | 11 | x | 6 | x | x
COC(=O)N/N=C\c1ccc(OC(=O)c2ccco2)cc1 | -5 | x | x | 40* | x | -5 | >38
CCOC(=O)C1C2COc3cc(OC)ccc3C2N2C(=O)CN(C)C(=O)[C@@]12C (some centres not stated) | x | 5 | 4 | x | 22 | x | x
CCOc1ccc(C2C(C#N)=C(N)Oc3cc(O)ccc32)cc1OCC (configuration not stated) | -3 | 6 | 24 | -8 | 2 | -9 | x
SMILES | BJeLR viability | RN4220 kill | Sa ugtP lethal | RecA intein inh | Mtb hypoxia inh | CCHFV vOTU inh | GFP chromo cs
CCOC(=O)/C(C#N)=C1/SC(CC)C(=O)N1c1ccc(Br)cc1 (configuration not stated) | 4 | 2 | 1 | 5 | -6 | 0 | x
O=C(CCl)N1N=C(c2ccco2)CC1c1cccs1 (configuration not stated) | 19 | 10 | 12 | 67* | x | x | 25*
CC(C)(C)CN1C(=O)C(=O)NC[C@H]1Cc1ccc(O)cc1 | -6 | x | x | 1 | x | -2 | x
CC1CN(C(C)CO)C(=O)c2cc(NS(C)(=O)=O)ccc2OC1CN(C)CC1CCCCC1 (configuration not stated) | x | 6 | 7 | x | 6 | x | x
COC(=O)C1=C(C)N(Cc2ccccc2)C(=NCCc2c[nH]c3ccccc23)NC1c1cccc(C(F)(F)F)c1 (configuration not stated) | x | 41 | 49 | x | -4 | x | x
CC=C(C)C(=O)Nc1cccc(C2=NOC3(C2)CC(C(N)=O)N(C(=O)CC#N)C3)c1 (configuration not stated) | x | 4 | 3 | x | 20 | x | x
CCOC(=O)N1CCN(c2c(N3CCN(C(=O)OCC)CC3)c(=O)c2=O)CC1 | 8 | 2 | -8 | 2 | 2 | 6 | x
CC(C)(C)Nc1nc(Cl)nc(N(C#N)CN2C(=O)c3ccccc3S2(=O)=O)n1 | -8 | 0 | 0 | 51* | -4 | 24 | 39*
Cc1ccc(Sc2ccc(NC(=O)CCl)cc2)cc1C | -1 | 20 | -14 | 66* | 14 | 11 | 7.3*
Cc1ccccc1NC(=S)c1nc2ccccc2[nH]1 | 12 | -6 | 6 | 9 | 12 | 9 | x
Cc1ccc2nc(-c3cccs3)oc(=O)c2c1 | 2 | -1 | 8 | 32* | 17 | -8 | >38
Cc1ccc(S(=O)(=O)N(C(=O)c2ccncc2)c2ccc(OC(=O)c3ccncc3)c3ccccc23)c(C)c1 | -9 | 14 | -5 | 98* | x | x | >38
CCN(Cc1ccccc1)S(=O)(=O)c1ccc(C(=O)N(CCCN(C)C)c2nc3cc(C)cc(C)c3s2)cc1 | 14 | 5 | -17 | 31* | x | -5 | >38
Cc1ccc(S(=O)(=O)N2C(c3ccc(C(C)C)cc3)CC=C(C(=O)O)C2c2cccc(Cl)c2)cc1 (configuration not stated) | x | 33 | 77 | x | 6 | x | x
O=[N+]([O-])c1cc([N+](=O)[O-])c2cc3ccccc3nc2c1 | 1 | x | x | 93* | x | 6 | 4.9*
Nc1cc2nn(-c3ccccc3)nc2cc1Cl | -3 | 2 | 8 | 63* | 7 | 20 | 37*
O=c1cc(N=Nc2ccc(Cl)cc2)[nH]c(=O)[nH]1 | 13 | 100* | 100* | 88* | 17 | -1 | u
C[N+](C)(CCOc1ccccc1)Cc1ccccc1 | x | x | x | x | x | 7 | x
CC(OC(=O)N(C)Cc1ccccc1)C1O[C@]2(C)CCCCC1O2 (some centres not stated) | x | 10 | 9 | x | 7 | x | x
Cc1noc2ncnc(Sc3ccccc3Cl)c12 | 4 | 2 | 4 | 45* | x | 0 | 38*

Bioassay records: PubChem, several laboratories
